Screening results as filed in PubChem BioAssay.
Shown are actives, neighbours in structure and some others; about 5.9% of the full set was active somewhere.
Gal4-VP16 FLuc: counter-screen for ROR gamma inhibitors: Gal4-VP16 reporter; hit rate 3.5% among 310,000; AID 2546; Drosophila S2 Gal4-VP16 UAS-luciferase, luminescence, 20 h; Potency, µM (titrated, usually from 53.6 µM), for inactives: top-dose activity, negative = inhibition, hits mostly inhibitors;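 note: Gal4-VP16 expression switched on by copper sulfate through the metallothionein promoter; potency is the fitted concentration of half-maximal effect; nearly all actives have a fitted effect of over 50% in size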
GALK inh: galactokinase (human) inhibition | AID 1868 | P51570 | hit rate 0.007% among 270,000 | Purified GALK, Kinase-Glo residual ATP luminescence | Potency, µM (doses to about 57.5 µM), for inactives: top-dose activity change, negative = inhibition, actives largely listed as inhibitors; note: potency is the fitted concentration of half-maximal effect
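Luminescence from leftover ATP (Ultra-Glo luciferase/luciferin) served as read-out after a 1 h room-temperature reaction of 5 nM GALK with 35 uM ATP and 100 uM galactose.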
RORg inh: blocks mouse ROR gamma transcriptional activity; Drosophila S2 Gal4-RORgamma UAS-luciferase reporter, 20 h; Potency, µM (series often up to 53.6 µM), inactives show top-dose activity change, negative = inhibition, usual class: inhibitors; P51450; AID 2551; hit rate 5.4% among 310,000; note: potency is the fitted concentration of half-maximal effect; nearly all actives have a fitted effect of over 60% in size
Target sequence (P51450 whole entry, looked up, the tested form may be a part): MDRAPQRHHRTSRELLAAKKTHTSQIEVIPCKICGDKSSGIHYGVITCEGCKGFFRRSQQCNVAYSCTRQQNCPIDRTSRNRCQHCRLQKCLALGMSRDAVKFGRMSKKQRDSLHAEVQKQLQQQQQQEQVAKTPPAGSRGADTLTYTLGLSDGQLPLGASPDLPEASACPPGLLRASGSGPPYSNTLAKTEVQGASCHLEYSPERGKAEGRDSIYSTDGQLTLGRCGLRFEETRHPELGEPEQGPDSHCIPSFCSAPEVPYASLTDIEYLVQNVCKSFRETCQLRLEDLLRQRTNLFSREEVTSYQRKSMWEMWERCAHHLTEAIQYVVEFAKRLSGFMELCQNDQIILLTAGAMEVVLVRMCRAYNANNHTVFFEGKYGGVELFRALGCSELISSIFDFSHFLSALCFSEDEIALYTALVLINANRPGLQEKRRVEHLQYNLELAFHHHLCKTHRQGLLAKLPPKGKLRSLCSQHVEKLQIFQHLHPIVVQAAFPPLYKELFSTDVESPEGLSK
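Schneider cells (Drosophila), stable Gal4 DBD–ROR gamma + UAS-luc; 1 hr cmpd preincubation; Cu2+ induction 700 uM final; 20 hr ambient; luminescence.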
Coupling enz: inhibits coupling enzyme system, counter-screen for aldolase hits. coupling enzyme system counterscreen, AmpLite Red fluorescence. activity change, negative = inhibition, % at 58.2 µM, hits read low. hit rate 0.67% among 290,000. AID 2472; in the data active = activity change below about -30%
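First, compound is pin-transferred into glyceraldehyde-3-phosphate coupling-enzyme reagent at 57.5 uM final and held 10 min at RT. Next, substrate, coupling system and AmpLite Red are added. After 20 min RT, fluorescence (525/598 nm) is read.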
TrxR1 substrate: substrates of rat thioredoxin reductase 1; purified TrxR1 substrate turnover, NADPH consumption readout; Potency, µM (top dose mostly 114 µM), inactives show at the top dose activity change, negative = substrate turnover; hit rate 0.01% among 390,000; note: potency is the fitted concentration of half-maximal effect; nearly all actives have a fitted effect of over 50% in size
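Rat TrxR1, dispensed at 90 nM, was prereduced with 400 uM NADPH (final) for 5 min at ~22 deg C, then incubated with compound 15 min before 400 uM selenite. A first-read NADPH fluorescence drop versus no-compound background flagged substrates.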
rTrxR1 inhibitor: inhibitors of rat thioredoxin reductase 1 | Potency, µM (titrated, usually from 114 µM), for the others: at the top dose activity change, negative = inhibition, most hits filed as inhibitors | recombinant rTrxR1, NADPH fluorescence consumption, selenite substrate | O89049 | hit rate 1% among 390,000; note: potency is the fitted concentration of half-maximal effect; nearly all actives have a fitted effect of over 65% in size
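Rat TrxR1 (90 nM in the dispensed reagent) was pre-reduced with 400 uM NADPH for 5 min at room temperature, then incubated with compound for 15 min. After 400 uM selenite was added, NADPH fluorescence (Ex 340/Em 450 nm) was followed for 8 min.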
* marks the source's active call; other numbers are inactive results; u = inconclusive; x = no result given; ! = a repeat was not active; [ ] = dose if it differs, or a comment. Unless noted, calls come from the whole dose curve; as a rule, active = well fitted curve in the direction sought with a large enough effect; inconclusive = small, poorly fitted or top-dose-only effect, or another doubt; inactive = no such curve, though single readings can be large; an effect the other way counts as inactive or inconclusive. % is set by controls: 0 for no effect and ±100 for the full control effect.

SMILES | Gal4-VP16 FLuc | GALK inh | RORg inh | Coupling enz | TrxR1 substrate | rTrxR1 inhibitor
c1ccc(-c2cnc(CSc3nnc4ccccn34)o2)cc1 | -29.3% | 2.2% | -27.5% | -37.5* | 15.7% | u
CCOc1ccccc1Nc1nc(-c2sc(C)nc2C)cs1 | u | -0.3% | 8.91µM* | -2.6 | 7.5% | 11.0%
CSc1nc2nc3c(cc2c(=O)n1-c1ccccc1C)CCCC3 | 5.01µM* | -1.0% | -15.3% | -15.1 | 2.8% | 11.0%
O=C(NCC(=O)N1CCN(S(=O)(=O)c2ccccc2C(F)(F)F)CC1)c1sc2ccccc2c1Cl | x | x | x | x | -4.6% | -8.7%
Cc1ccc(C2=NN(S(=O)(=O)c3ccccc3)C(c3ccco3)C2)cc1 (stereo not drawn) | x | x | x | x | -3.4% | 18.1%
Cc1ccc(/C=C/C(=O)N2CC(=O)Nc3ccccc32)o1 | 15.8µM* | 11.7% | u | -13.7 | -9.9% | 79.4µM*
COc1cc(NC(=S)NCCc2c[nH]c3ccccc23)c(OC)cc1Cl | 3.55µM* | -0.4% | 7.08µM* | -10.6 | -0.8% | -8.9%
FC(F)(F)c1nnc2ccc(NCc3cccnc3)nn12 | -1.4% | 1.0% | -32.0% | 1.9 | -3.5%[57.1 µM] | -1.5%[57.1 µM]
CN(C)CCNc1oc(COc2ccc(Cl)cc2)nc1C#N | -1.3% | -0.6% | 25.7% | 4.4 | 8.0% | 14.1µM*
Cc1cccc(C(=O)NC(=S)NNC(=O)COc2c(C)cccc2C)c1 | u | 2.0% | 12.6µM* | 9.1 | -11.8% | u
COc1cc(Br)cc(/C=C/c2ccc3cccc(O)c3n2)c1O | 3.16µM* | 4.7% | 2.51µM* | -8.4 | -0.4% | 11.0%
C=CCCC(=O)Nc1nc(C)c(-c2csc(Nc3cccc(OC)c3)n2)s1 | u | 0.5% | u | 0.8 | 5.6%[57.1 µM] | 25.6%[57.1 µM]
COC(=O)CCC(=O)OC1(C)C(=O)C=C2C=C(C3CC3)N(c3cccc(C#N)c3)C=C2C1=O (stereo not drawn) | 1.4% | 0.2% | -9.3% | -31.9*! | 4.4% | u
Cc1[nH]c2ccccc2c1C(=O)/C=C/c1ccccc1Cl | 12.7% | -0.5% | -34.9%[10 µM] | -6.9 | 4.5% | 10.4%
CCC(C)NC(=S)Nc1ccc(C(=O)OC)cc1 (stereo not drawn) | u | -0.3% | 7.08µM* | 3.4 | -21.6%[57.1 µM] | 12.2%[57.1 µM]
Cc1ccccc1Nc1nc(CSc2nnnn2-c2ccccc2)cs1 | -98.1% | 3.6% | u | -6.3 | 2.7% | -18.5%
CCN(CC)CCN1C(=O)C(=O)/C(=C(/O)c2ccc(OC(C)C)cc2)C1c1cccs1 (stereo not drawn) | 9.3% | 5.0% | 26.4% | 4.0 | 1.2%[57.1 µM] | -54.9%
O=C(/C=C/c1ccco1)Oc1cc(Br)cc(/C=N/NC(=O)c2ccccc2O)c1 | 2.82µM* | 0.4% | 3.16µM* | 2.6 | -5.6% | -8.6%
O=C1Nc2ccc(I)cc2/C1=C/c1cc(Br)c(O)c(Br)c1 | -29.6% | x | u | -6.5 | 1.2%[57.1 µM] | u
CC(=O)N1N=C(c2cccs2)CC1c1cccc([N+](=O)[O-])c1 (stereo not drawn) | -20.1% | -0.5% | 21.2% | -0.1 | -7.7% | 5.5%
C(=N\Nc1nc2ccccc2[nH]1)/c1ccncc1 | u | -3.1% | 15.4% | -0.6 | -10.6%[57.1 µM] | -10.8%[57.1 µM]
O=C(Nc1nc2ccccc2n1CCN1CCCCC1)c1ccco1 | u | 2.4% | 0.0%[10 µM] | -0.9 | -9.9%[57.1 µM] | -4.2%[57.1 µM]
CCN(CC)CCn1c(=S)[nH]c2ccccc2c1=O | 6.0% | 4.5% | -34.8% | 1.0 | -1.0%[57.1 µM] | -1.4%[57.1 µM]
CCCOC(=O)c1ccc(NC(=O)C2C3C=CC(O3)C2C(=O)O)cc1 (stereo not drawn) | u | 4.6% | -33.4% | 14.8 | 0.8% | 39.8µM*
